40 compounds from PubChem BioAssay (Tox21) can be followed below.

Results filed as inconclusive are left out. Activity calls are given as the source filed them. Calls come from the whole dose curve; as a rule, active = well fitted curve in the direction sought with a large enough effect in the signal ratio in the repeat runs (not every such curve was filed as active); inconclusive = weak or mixed curves, or a change in a side signal; inactive = no such curve, though single readings can be large or run the other way; the % refers to the signal ratio.

The assay can be described thus: qHTS assay to identify small molecule agonists of the NFkB signaling pathway (AID 1159509). The settings on record: NFkB-bla ME-180 cells, beta-lactamase FRET ratio, 5 h; series mostly up to 61 µM. The text has this: National Center for Advancing Translational Sciences [NCATS]
NIH Chemical Genomics Center [NCGC]
U.S. Environmental Protection Agency [EPA]
National Institutes of Environmental Health Sciences [NIEHS]
National Toxicology Program [NTP]
U.S. Food and Drug Administration [FDA]
Transcription factors and their stimulated target gene expression play pivotal roles across many cellular processes including responses to environmental stimuli. Proper regulation of associated pathways is critical to maintain cell health and function. Constitutive activation of transcription factor pathways has been implicated in tumors as it may block cellular functions such as apoptosis and lead to invasion and metastasis. One important transcription factor that stimulates gene expression in response to cytokines, UV radiation, and other stimuli is nuclear factor-kappa B (NFkB). To measure activation of the NFkB pathway, the CellSensor NFkB-bla ME-180 cell line (Life Technologies, Carlsbad, CA) that stably expresses beta-lactamase reporter gene under the regulation of a NF-kB response element was used. This assay allows measurement of the NFkB pathway activity induced by compounds in a ME-180 cell line. This system quantitates NF-kB activity using a FRET-based assay system where beta-lactamase expression disrupts FRET, allowing for fluorescent measurement of activity. This cell line has been used to screen the Tox21 10K compound library and to identify compounds that induce the NFkB pathway activity.
Tox21 Assay Protocol Summary:
NFkB-bla ME-180 cells were dispensed at 2,000 cells/6 uL of assay medium per well into black wall/clear-bottom 1536-well plates using a Multidrop Combi (ThermoFisher Scientific, Waltham, MA) dispenser. After the assay plates were incubated at 37 C and 5% CO2 for an overnight, 23 nL of compounds dissolved in DMSO, positive controls or DMSO only was transferred to the assay plate by a Pintool station (Kalypsys, San Diego, CA). The assay plates were incubated at 37 C and 5% CO2 for 5 hr. One uL of LiveBLAzer B/G FRET substrate (Life Technologies) was added using a Flying Reagent Dispenser (Aurora Discovery, San Diego, CA) and the plates were incubated at room temperature for 1.5 hr. Fluorescence intensity (405 nm excitation, 460 nm and 530 nm emissions) was measured using an Envision plate reader (PerkinElmer, Shelton, CT).
In general terms: Quantitative high-throughput screening tests each substance at several concentrations.
On to `CNC(=O)Oc1ccccc1OC(C)C`, for which the outcome was inactive.

`O=S(=O)(c1ccc(O)cc1)c1ccc(O)cc1`: the outcome was inactive.

As to `O=S(=O)(c1ccc(Cl)cc1)c1cc(Cl)c(Cl)cc1Cl`, the result was inactive.

`O=C(O)c1ccccn1`: the outcome was inactive.

For `CC(C)(Cl)Cl`, the result was inactive.

In the case of `O=C1CCCN1`, the outcome was inactive.

`CC(C)N1C(=O)c2ccccc2NS1(=O)=O`: the result was inactive.

For the compound `[O-][Cl+2]([O-])O`, the outcome was inactive.

Turning to `C1CN2CCN1CC2`, the outcome was inactive.

In the case of `O=[N+]([O-])c1ccccc1`, the outcome was inactive.

On to `COP(N)(=O)SC` (stereo not given), for which the outcome was inactive.

For the compound `CC(Oc1ccc(Cl)cc1Cl)C(=O)O` (stereo not given), the result was inactive.

`COC(=O)NC(=S)Nc1ccccc1NC(=S)NC(=O)OC`: the result was inactive.

With `O=C(NC(=O)c1c(F)cccc1F)Nc1cc(Cl)c(OC(F)(F)C(F)C(F)(F)F)cc1Cl` (stereo not given), the outcome was inactive.

As for `O=c1ccc(=O)[nH][nH]1`, the outcome was inactive.

`ClCCBr`: the result was inactive.

As for `O=c1[nH]c2ccccc2c(=O)o1`, the result was inactive.

Take `Clc1cccc(Cl)c1Cl`: the outcome was inactive.

In the case of `CCOP(=S)(OCC)Oc1cnc2ccccc2n1`, the outcome was inactive.

For the compound `CN(N=O)c1ccccc1`, the outcome was inactive.

With `CC(NC(C)(C)C)C(=O)c1cccc(Cl)c1` (stereo not given), the result was inactive.

Regarding `CC(C)=C[C@@H]1[C@@H](C(=O)OCc2coc(Cc3ccccc3)c2)C1(C)C`, the outcome was inactive.

In the case of `C#CCN(C)[C@H](C)Cc1ccccc1`, the result was inactive.

`CCc1cccc(C)c1N(C(=O)CCl)C(C)COC` (stereo not given): the result was inactive.

Regarding `Nc1ccc(Oc2ccc(N)cc2)cc1`, the outcome was inactive.

Regarding `COCCl`, the result was inactive.

For `Cc1cccc([N+](=O)[O-])c1`, the result was inactive.

As to `[N-]=[N+]=[N-]`, the outcome was inactive.

On to `O=NN1CCCCCCC1`, for which the outcome was inactive.

Take `CCC[N+](=O)[O-]`: the outcome was inactive.

As to `CCCN(CCC)N=O`, the outcome was inactive.

Consider `CCCCCCCCCCCC#N`, for which the outcome was inactive.

As to `CC(C)C#N`, the outcome was inactive.

As to `O=[N+]([O-])c1ccc([As](=O)(O)O)cc1`, the outcome was inactive.

In the case of `COC(=O)c1ccccc1N`, the outcome was inactive.

For `C#CC(C)(C)NC(=O)c1cc(Cl)cc(Cl)c1`, the outcome was inactive.

As to `CN1C(=O)CN=C(c2ccccc2)c2cc(Cl)ccc21`, the result was inactive.

In the case of `Clc1ccc(Cl)cc1`, the result was inactive.

In the case of `CCC(C)(CC)c1cc(NC(=O)c2c(OC)cccc2OC)on1`, the result was inactive.

Turning to `C1CC2OC2CC1C1CO1` (stereo not given), the result was inactive.
